# From PubChem BioAssay AID1159580 (chemical genetic matrix, 2015)
# Where “and” joins values, the source holds several entries; their conditions need not be identical. Identical values can stand only once. In all, about 5,500 compounds went through this assay and about 2,000 (36%) were called active. About 18% were inconclusive and are not listed. The list shows a part of the results. Unmarked numbers belong to inactive results. Rule as the data show it: active = normalized growth mostly below about 0.91 (no sharp cut-off); inconclusive = no clear call, values can overlap the other calls; inactive = mostly above about 0.92.
# Assay: chemical genetic growth profiling, strain panel (AID 1159580);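 also: tested at 20 µM; growth read once vehicle control cultures reached saturation at 30 °C; 1 = growth at the plate median or of vehicle wells; lower values mean less growth of the strain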
# Settings: S. cerevisiae deletion strains, growth OD
structure (smiles),measurement,setting,value
COc1cc(OC)c2c(OC)c(-c3ccc4c(c3)OCO4)c(=O)oc2c1,normalized growth,"locus YAL013W, strain DEP1, active compounds read low",0.982
same,normalized growth,"locus YAL021C, strain ccr4, active compounds read low",0.968
same,normalized growth,"locus YAL026C, strain drs2, active compounds read low",0.957
same,normalized growth,"locus YAL030W, strain snc1, active compounds read low",0.975
same,normalized growth,"locus YBL061C, strain skt5, active compounds read low",0.955
same,normalized growth,"locus YBR009C, strain hhf1, active compounds read low",0.934
same,normalized growth,"locus YBR021W, strain FUR4, active compounds read low",0.975
same,normalized growth,"locus YBR023C, strain chs3, active compounds read low",0.943
same,normalized growth,"locus YBR171W, strain sec66, active compounds read low",1
same,normalized growth,"locus YBR229C, strain ROT2, active compounds read low",0.987
same,normalized growth,"locus YBR231C, strain swc5, active compounds read low",0.954
same,normalized growth,"locus YBR279W, strain paf1, active compounds read low",0.969
same,normalized growth,"locus YCL011C, strain gbp2, active compounds read low",0.966
same,normalized growth,"locus YCL016C, strain dcc1, active compounds read low",0.969
same,normalized growth,"locus YCL029C, strain bik1, active compounds read low",0.995
same,normalized growth,"locus YCL061C, strain MRC1, active compounds read low",0.985
same,normalized growth,"locus YCL069W, strain vba3, active compounds read low",1.01
same,normalized growth,"locus YCR088W, strain abp1, active compounds read low",0.988
same,normalized growth,"locus YDL005C, strain med2, active compounds read low",0.983
same,normalized growth,"locus YDL035C, strain GPR1, active compounds read low",0.987
same,normalized growth,"locus YDL040C, strain nat1, active compounds read low",0.971
same,normalized growth,"locus YDL074C, strain BRE1, active compounds read low",0.93
same,normalized growth,"locus YDL101C, strain DUN1, active compounds read low",0.982
same,normalized growth,"locus YDL134C, strain PPH21, active compounds read low",0.986
same,normalized growth,"locus YDL185W, strain tfp1, active compounds read low",0.996
same,normalized growth,"locus YDL192W, strain arf1, active compounds read low",0.979
same,normalized growth,"locus YDR001C, strain nth1, active compounds read low",0.98
same,normalized growth,"locus YDR069C, strain doa4, active compounds read low",0.982
same,normalized growth,"locus YDR101C, strain arx1, active compounds read low",0.975
same,normalized growth,"locus YDR137W, strain rgp1, active compounds read low",0.777 (active)
same,normalized growth,"locus YDR150W, strain NUM1, active compounds read low",1.01
same,normalized growth,"locus YDR159W, strain sac3, active compounds read low",0.951
same,normalized growth,"locus YDR162C, strain NBP2, active compounds read low",0.973
same,normalized growth,"locus YDR195W, strain ref2",1.05
same,normalized growth,"locus YDR297W, strain sur2, active compounds read low",0.974
same,normalized growth,"locus YDR318W, strain mcm21, active compounds read low",0.976
same,normalized growth,"locus YDR334W, strain swr1, active compounds read low",0.983
same,normalized growth,"locus YDR335W, strain msn5, active compounds read low",1.01
same,normalized growth,"locus YDR388W, active compounds read low",0.972
same,normalized growth,"locus YDR392W, strain spt3, active compounds read low",0.477 (active)
same,normalized growth,"locus YDR502C, strain sam2, active compounds read low",0.956
same,normalized growth,"locus YEL003W, strain gim4, active compounds read low",0.971
same,normalized growth,"locus YEL037C, strain rad23, active compounds read low",0.986
same,normalized growth,"locus YEL061C, strain CIN8 (second series), active compounds read low",1
same,normalized growth,"locus YEL061C, strain CIN8, active compounds read low",0.996
same,normalized growth,"locus YER015W, strain faa2, active compounds read low",0.96
same,normalized growth,"locus YER016W, strain bim1, active compounds read low",0.974
same,normalized growth,"locus YER110C, active compounds read low",0.972
same,normalized growth,"locus YER111C, strain swi4, active compounds read low",1.02
same,normalized growth,"locus YER155C, strain BEM2 (second series), active compounds read low",0.897
same,normalized growth,"locus YER155C, strain BEM2, active compounds read low",0.988
same,normalized growth,"locus YER167W, strain BCK2, active compounds read low",0.99
same,normalized growth,"locus YFR010W, strain ubp6, active compounds read low",1.01
same,normalized growth,"locus YGL078C, strain dbp3, active compounds read low",0.99
same,normalized growth,"locus YGL086W, strain mad1, active compounds read low",0.976
same,normalized growth,"locus YGL167C, strain pmr1, active compounds read low",0.963
same,normalized growth,"locus YGL173C, strain kem1, active compounds read low",0.98
same,normalized growth,"locus YGL227W, strain vid30, active compounds read low",1
same,normalized growth,"locus YGL240W, strain doc1, active compounds read low",0.941
same,normalized growth,"locus YGL248W, strain PDE1, active compounds read low",0.985
same,normalized growth,"locus YGL253W, strain hxk2, active compounds read low",0.936
same,normalized growth,"locus YGR078C, strain PAC10, active compounds read low",0.962
same,normalized growth,"locus YGR135W, strain pre9, active compounds read low",0.931
same,normalized growth,"locus YGR229C, strain SMI1, active compounds read low",0.921
same,normalized growth,"locus YGR252W, strain gcn5, active compounds read low",0.903
same,normalized growth,"locus YHR013C, strain ard1, active compounds read low",0.962
same,normalized growth,"locus YHR027C, strain rpn1, active compounds read low",0.999
same,normalized growth,"locus YHR030C, strain SLT2, active compounds read low",0.993 and 0.954
same,normalized growth,"locus YHR079C, strain IRE1 (second series), active compounds read low",0.976
same,normalized growth,"locus YHR079C, strain IRE1, active compounds read low",0.948
same,normalized growth,"locus YHR094C, strain hxt1, active compounds read low",0.994
same,normalized growth,"locus YHR129C, strain ARP1, active compounds read low",0.989
same,normalized growth,"locus YHR142W, strain chs7, active compounds read low",0.882
same,normalized growth,"locus YHR200W, strain rpn10, active compounds read low",0.981
same,normalized growth,"locus YIL066C, strain RNR3, active compounds read low",0.982
same,normalized growth,"locus YIL073C, strain SPO22, active compounds read low",0.978
same,normalized growth,"locus YIL125W, strain kgd1, active compounds read low",0.997
same,normalized growth,"locus YIR030C, strain dcg1, active compounds read low",0.975
same,normalized growth,"locus YJL092W, strain hpr5, active compounds read low",0.994
same,normalized growth,"locus YJL095W, strain BCK1 (second series), active compounds read low",0.97
same,normalized growth,"locus YJL095W, strain BCK1, active compounds read low",0.915 and 0.957
same,normalized growth,"locus YJL115W, strain asf1, active compounds read low",1
same,normalized growth,"locus YJL129C, strain trk1, active compounds read low",0.97
same,normalized growth,"locus YJL134W, strain LCB3, active compounds read low",0.991
same,normalized growth,"locus YJL154C, strain vps35, active compounds read low",0.993
same,normalized growth,"locus YJL164C, strain tpk1, active compounds read low",0.946
same,normalized growth,"locus YJL166W, strain qcr8, active compounds read low",0.931
same,normalized growth,"locus YJL168C, strain set2, active compounds read low",0.976
same,normalized growth,"locus YJL187C, strain SWE1 (second series), active compounds read low",0.977
same,normalized growth,"locus YJL187C, strain SWE1, active compounds read low",0.971
same,normalized growth,"locus YJR043C, strain POL32, active compounds read low",1.01
same,normalized growth,"locus YJR066W, strain TOR1, active compounds read low",0.95
